Assay outcomes (PubChem BioAssay)
Compounds with a hit are over-represented: about 4.2% of the library has one in this group of screens.
Cav32 inh: Cav3.2 calcium influx blockers – cell-based, Fluo-4 calcium fluorescence, FDSS, MLSMR library, primary screen. Voltage-dependent T-type calcium channel subunit alpha-1H (Homo sapiens), O95180. Cav3.2-expressing cells; hits give low values. B-score at 10 µM. 4% of 100,000 active;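 active means single-dose well whose peak fluorescence ratio is a statistical outlier from its plate by either plate-standardised score or position-corrected B-score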
Mac1 fbg enh: enhancers of CD11b/CD18 adhesion to fibrinogen, primary screen, K562 cells, luminescence; activation, % at 10 µM; Integrin beta-2 (Homo sapiens) + Integrin alpha-M (Homo sapiens), P05107+P11215; ATPlite luminescence; 0.07% of 93,000 active;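 active means 10 µM primary screen giving 50% or more activity, confirmed by 40% or more on retest at that dose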
Target sequence (P05107 whole entry, looked up, other chains not shown): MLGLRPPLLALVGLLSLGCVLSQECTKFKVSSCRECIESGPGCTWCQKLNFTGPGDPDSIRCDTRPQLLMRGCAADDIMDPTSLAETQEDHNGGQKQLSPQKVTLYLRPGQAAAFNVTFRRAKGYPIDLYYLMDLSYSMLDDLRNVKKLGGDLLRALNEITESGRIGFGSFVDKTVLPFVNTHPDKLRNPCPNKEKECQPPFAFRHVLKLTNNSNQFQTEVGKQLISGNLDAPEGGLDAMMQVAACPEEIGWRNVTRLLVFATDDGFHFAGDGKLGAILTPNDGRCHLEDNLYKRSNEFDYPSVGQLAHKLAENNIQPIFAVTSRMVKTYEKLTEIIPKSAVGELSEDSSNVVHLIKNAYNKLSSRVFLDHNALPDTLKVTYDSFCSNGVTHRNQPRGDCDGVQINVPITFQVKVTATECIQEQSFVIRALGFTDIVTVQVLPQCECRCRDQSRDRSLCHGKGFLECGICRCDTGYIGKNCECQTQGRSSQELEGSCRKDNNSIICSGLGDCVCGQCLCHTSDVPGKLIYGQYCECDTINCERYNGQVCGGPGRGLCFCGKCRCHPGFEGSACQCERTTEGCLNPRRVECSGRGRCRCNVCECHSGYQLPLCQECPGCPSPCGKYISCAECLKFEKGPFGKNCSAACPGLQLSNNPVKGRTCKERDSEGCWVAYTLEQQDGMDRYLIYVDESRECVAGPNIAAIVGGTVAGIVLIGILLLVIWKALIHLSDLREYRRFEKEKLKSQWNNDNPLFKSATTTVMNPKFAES
PTK2B oligo ant: antagonists of Pyk2 self-association, primary screen, Q293 cells, FERM NanoBiT luminescence, HTS | hits give low values | z-score (the deposit names both 25 µM and 10 µM) | 0.83% of 99,000 active;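 active means Z-score of -3 or lower, scaled per plate to the spread of control and sample wells; inactive means z-score above -3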;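 further: negative z-score means lost luminescence so less FERM oligomerization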
Mac1 fbg inh: inhibitors of CD11b/CD18 adhesion to fibrinogen, primary screen, K562 cells, luminescence. Integrin beta-2 (Homo sapiens) + Integrin alpha-M (Homo sapiens), P05107+P11215. ATPlite luminescence; Mn2+ added to activate the integrin. inhibition, % at 10 µM. 0.54% of 93,000 active. AID 1497, 2009;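 active means primary inhibition of 50% or more at 10 µM, then 40% or more on retest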
E coli RNAP: E. coli RNAP inhibitors, biochemical | DNA-directed RNA polymerase subunit beta (Escherichia coli (strain K12)), P0A8V2 | E. coli RNA polymerase, fluorescence transcription assay | inhibition, %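 (tested at 10 µM)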 | 0.2% of 62,000 active | AID 559, 2006; in the data active means inhibition above about 20%
Numbers stand for hits; – = inactive; · = no result given.

SMILES | Cav32 inh | Mac1 fbg enh | PTK2B oligo ant | Mac1 fbg inh | E coli RNAP
C=C(C)C1CC=C(C)/C(=N\NC(=O)CNc2cccc3ccccc23)C1 (configuration not stated) | · | – | · | – | ·
O=C(Nc1ccc(-c2cn3ccsc3n2)cc1)c1ccc(F)c(S(=O)(=O)N2CCOCC2)c1 | – | – | -3.7 | – | –
O=c1oc2ccccc2n1CSc1nc2ccccc2s1 | -4.1 | – | – | – | –
CCCCc1ccc(NS(=O)(=O)N(C)C)cc1 | -4.3 | – | – | – | –
O=C(c1ccco1)N(Cc1ccc([N+](=O)[O-])cc1)c1ccc(Br)cc1 | -6.6 | · | – | · | ·
Cc1cc2cc(C=O)c(Cl)nc2cc1C | -5.9 | · | – | · | ·
Cn1cc(/C=N/n2cnc3scc(-c4ccccc4)c3c2=O)c2ccccc21 | -4 | – | – | – | –
CCOc1ccc2nc(NC(=O)CSc3nc4c(c(=O)n(C)c(=O)n4C)n3C(C)C)sc2c1 | · | – | – | – | –
Cc1ccc(CNC(=O)C(=O)NCC2OCCN2S(=O)(=O)c2cccs2)cc1 (configuration not stated) | -4.69 | · | · | · | ·
CCO[C@H]1OC(C(=O)N2CCOCC2)=C[C@@H](C)[C@@H]1CCCO | – | · | · | · | ·
O=C(CCCc1ccccc1)Nc1cccnc1 | – | – | – | – | ·
COC(=O)C(NC(=O)COc1ccccc1)(Nc1nc2c(s1)CCCC2)C(F)(F)F (configuration not stated) | -6.3 | · | – | · | ·
COC(=O)c1scc(C)c1N/N=C(\C)c1cc(F)c(Cl)cc1F | – | – | – | – | ·
CC1CN(C(=O)N2c3ccccc3Sc3ccccc32)C(C)CC1=O (configuration not stated) | -4.6 | – | – | – | –
Cc1cccc(C)c1Nc1nnc(SCC(=O)c2ccc3c(c2)NC(=O)CO3)s1 | · | · | – | · | ·
CC(C)CCN1C(=O)c2ccc(C(=O)NCc3ccco3)cc2C1=O | · | – | – | – | –
Cc1ccc(C)c(OCCCC(=O)Nc2nccs2)c1 | -4.6 | – | – | – | ·
CC(c1ccccc1)N1C(=O)c2ccc(C(=O)NCc3ccco3)cc2C1=O (configuration not stated) | -3.9 | · | – | · | –
CC(C)c1ccc(CC(C)C2C3=C(CCCC3=O)OC3=C2C(=O)CCC3)cc1 (configuration not stated) | – | – | -4.2 | – | ·
CCCOc1ccc(Cn2c(=O)oc3ccc(C)cc32)cc1OC | – | · | – | · | ·
Cc1cc2oc(=O)cc(Cn3nnc(-c4ccc(Cl)cc4)n3)c2cc1C(C)C | · | – | · | – | ·
O=C(CS(=O)(=O)Cc1ccccc1)N1CCN(c2cccc(C(F)(F)F)c2)CC1 | -4.32 | – | – | – | –
C=CCOC(=O)/C(=C\c1ccc(OC)cc1)NC(=O)c1ccco1 | · | – | – | – | ·
Cc1ccc(NC(=O)CSC2=C(C#N)C(c3ccco3)C3=C(CC(C)(C)CC3=O)N2)cc1 (configuration not stated) | – | – | -3.37 | – | –
CCc1nccn1S(=O)(=O)c1ccc(OC)c(C)c1C | -3.8 | – | – | – | ·
SMILES | Cav32 inh | Mac1 fbg enh | PTK2B oligo ant | Mac1 fbg inh | E coli RNAP
c1ccc(Nc2ncnc3sc4c(c23)CCC4)cc1 | – | · | – | · | ·
O=C(Nc1nnc(-c2ccccc2Cl)o1)c1nc2ccccc2s1 | -4.5 | – | · | – | ·
CCOc1ccc(CNC(=S)NCc2ccc(OCC)cc2)cc1 | · | – | · | – | ·
O=C(CCCn1c(=S)[nH]c2cc3c(cc2c1=O)OCO3)N1CCN(c2ccccc2F)CC1 | – | – | – | – | –
CCOC(=O)C(=CNc1cccc(C)c1C)C(=O)OCC | – | · | – | · | ·
CCOc1ccccc1OCCCCCc1c(C)n[nH]c1C | -3.6 | – | – | – | –
Cn1cc(C(=O)c2ccc(Cl)cc2Cl)cc1C(=O)N/N=C(\N)COc1cccc(C(F)(F)F)c1 | -8.4 | – | – | – | ·
COc1ccc(-c2csc(NC(=O)C3CCCCN3S(=O)(=O)c3ccccc3)n2)cc1 (configuration not stated) | -6.2 | – | -3.4 | – | ·
O=C(CSc1nc2ccccc2c(=O)n1-c1ccc(F)cc1)NCc1ccco1 | – | – | – | – | ·
Cc1ccccc1NC(=O)CSCc1nc(N)nc(Nc2ccccc2C)n1 | · | – | · | – | ·
CC1=NN(C(=O)COc2ccccc2C)C(O)(c2ccc(Cl)cc2)C1 (configuration not stated) | · | – | – | – | ·
COc1ccc(-c2cn3c4c(sc3n2)CCCC4)cc1 | – | – | – | 55 | –
CC(C)CNC(=O)CSc1nnc(-c2cccc(S(=O)(=O)N3CCCCC3)c2)o1 | – | – | – | – | ·
O=C(Nc1nc2ccccc2s1)C1CCCN1S(=O)(=O)c1ccc(Cl)cc1 (configuration not stated) | -5.3 | – | – | – | –
Cc1cc(NC(=O)CSc2ccc3ccccc3c2)no1 | – | – | – | – | ·
Cc1ccc(N2C(=S)N=C(Nc3ccccc3C)C23CCOC(C)(C)C3)cc1 (configuration not stated) | -6.1 | · | – | · | ·
CCOc1ccccc1Cn1c(=O)oc2ccc(C)cc21 | -4.7 | · | – | · | ·
O=C(NNS(=O)(=O)c1cccc(Cl)c1Cl)c1cccc(S(=O)(=O)N2CCOCC2)c1 | · | – | · | – | ·
O=C(c1cccc(-n2cnnn2)c1)N1CC=C(c2ccccc2)CC1 | -4.6 | – | – | – | ·
COC(=O)CSc1nnc(CNc2nc(-c3ccccc3)cs2)n1C | – | · | – | · | ·
O=[N+]([O-])c1cc(S(=O)(=O)C(F)(F)F)ccc1Sc1nc2ccccc2[nH]1 | -4.5 | – | – | – | ·
CCOC(=O)C1=C(CSc2nc(C)cc(C)c2C#N)OC(N)=C(C#N)C1c1ccccc1 (configuration not stated) | -5.5 | – | – | – | ·
Cc1cc2oc(=O)cc(CN3CCc4ccccc43)c2cc1Cl | -5.3 | – | – | – | –
CC(C)C(=O)NCCc1nc2ccccc2n1CCCOc1ccc(Cl)cc1 | -5.65 | · | – | · | ·
O=C(NCC1CCCO1)C(c1ccc(F)cc1)N(Cc1ccc(F)cc1)C(=O)Cn1nnc(-c2cccs2)n1 (configuration not stated) | – | · | – | · | ·
SMILES | Cav32 inh | Mac1 fbg enh | PTK2B oligo ant | Mac1 fbg inh | E coli RNAP
CC1C/C(=N/O)C(C)CN1 (configuration not stated) | – | – | – | – | ·
O=C1CC(SCc2nc3ccccc3[nH]2)C(=O)N1c1ccc(F)c(Cl)c1 (configuration not stated) | – | – | – | – | ·
Cc1nnc(NC(=O)CSc2nnc(Cc3cccn3C)n2CCc2ccccc2)s1 | – | – | – | – | –
CCOc1cc(/C=N/NC(=O)CNc2cccc(C)c2)ccc1OC(=O)c1ccccc1 | -3.91 | · | – | · | ·
CC(C)(C)NC(=O)NC(=O)COC(=O)Cc1coc2ccc3ccccc3c12 | · | – | · | – | ·
Cc1ccc(OCCn2c(CCNC(=O)C(C)C)nc3ccccc32)cc1 | -6.9 | · | – | · | ·
CC(=O)COc1ncn(-c2ccccc2)n1 | -4.37 | – | – | – | ·
CCOCCCNC(=O)c1c[nH]c2ccc(S(=O)(=O)Nc3cccc(OC)c3)cc2c1=O | – | – | – | – | –
